# The panel holds about 83,000 compounds, 20% with a hit somewhere; the sample as a whole holds those more often.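 Method: cells in 96-well plates; compound added at one concentration; 48 h incubation; percent growth measured; values under 10 scored active.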 Active and inactive are the calls of the source.
# Tested on: PC-3 prostate
# Experiment: NCI-60 one-dose screen, 48 h (100 = growth as untreated, 0 = no growth, -100 = all killed)
# Conditions: 10 µM unless noted
# Description: Growth inhibition of the PC-3 human tumor cell line is measured as a screen for anti-cancer activity. Cells are grown in 96 well plates and exposed to the test compound for 48 hours. Compounds are tested at a single concentration, which is 10^-5 M for most compounds. The reported endpoint is percent growth (GI% or GIPRCNT), where numbers from 0 - 100% represent growth inhibition, and numbers from -100% - 0 represent cell death. For example, a value of 40 represents 60% growth inhibition. A value of 0 means no net growth occurred over the course of the experiment. A value of -40 indicates 40% of cells at the beginning of the experiment died by the end of the experiment. A value of -100 means all cells are dead at the end of the experiment.
# NCI-60 Human Tumor Cell Lines Screen was performed using the standard one-dose NCI protocol, which is described in more detail at https://dtp.cancer.gov/discovery_development/nci-60/default.htm.
# Compounds with GIPRCNT values below 10 were considered active. Activity score was based on GIPRCNT using the following formula: […]
# Score is 0 for GIPRCNT values of 100 or above, 50 for GIPRCNT values of 0, and 100 for GIPRCNT values of -100.
row,Structure (SMILES),growth
1,COc1cc(C2CC(c3cc(OC)c(OCCCOc4ccc(-n5c(/C=C/c6ccccc6)nc6ccccc6c5=O)cc4)c(OC)c3)=NO2)cc(OC)c1OC (stereo not given),79.4% (inactive)
2,COc1cc(C(=O)/C=C/c2c(C(F)(F)F)nc3sccn23)cc(OC)c1OC,16.4% (inactive)
3,C=C1C(=O)O[C@H]2[C@H]1CC/C(COC(=O)C(=O)c1cn(C)c3ccc(OC)cc13)=C\CC[C@@]1(C)O[C@@H]21,-59.2% (active)
4,CC/C=C\C/C=C\C[C@H](O)C/C=C1/C(=O)C=C[C@@H]1C/C=C\CCCC(=O)O,30.1% (inactive)
5,COc1cc(N2C(=O)c3nccnc3C2=O)cc(OC)c1OC,98.7% (inactive)
6,Cc1nc2ccccc2c(/C=C/c2ccc(Cl)cc2)c1C(=O)/C=C/c1ccc(F)cc1,20.4% (inactive)
7,Cn1c(-c2c(N)n(Cc3cccnc3)c3nc(C#N)c(C#N)nc23)nc2ccccc21,66% (inactive)
8,Cc1c(C(=O)N[C@@H](Cc2ccccc2)C(=O)C(=O)NCCc2ccccc2)[nH]c2ccccc2c1=O,93.8% (inactive)
9,COc1cccc(-c2nc3sccn3c2-c2ccnc(NCCNS(=O)(=O)c3ccc(C(F)(F)F)cc3)c2)c1,16.8% (inactive)
10,Cc1cccc(-c2nc(N(C)c3ccc4ncsc4c3)c3ccccc3n2)n1,45.5% (inactive)
11,C=C(C)[C@@H]1CC[C@]2(C(=O)NC3CCCCC3)CC[C@]3(C)[C@H](CC[C@@H]4[C@@]5(C)CCC(=O)C(C)(C)[C@@H]5CC[C@]43C)[C@@H]12,60.1% (inactive)
12,COc1cc(C(=O)/C=C/c2c(-c3ccc(F)cc3)nc3sc(C)cn23)cc(OC)c1OC,10.7% (inactive)
13,CCCCN(CCCC)CC(C)(C)C(O)c1ccc(OC)c2ccccc12 (stereo not given),29.5% (inactive)
14,Cc1ccc(N(C(=O)CCc2c[nH]c3ccccc23)[C@H](C(=O)Nc2ccc(Cl)cc2)c2cccc([N+](=O)[O-])c2)cc1,62.2% (inactive)
15,O=S(=O)(Nc1cccc(Cl)c1)c1ccc(-c2cnc(C3CC3)o2)cc1,26.3% (inactive)
16,O=C1Nc2ccccc2/C1=C/c1cn(C(=O)c2ccc(Cl)cc2)c2ccccc12,95.7% (inactive)
17,C=CCNc1nc(NN2C(=O)c3cccc4cccc(c34)C2=O)nc(-n2cnc3ccccc32)n1,67.1% (inactive)
18,NCCCNc1nc2ccccc2c2c(=O)c3cccc(Cl)c3sc12,43.8% (inactive)
19,O=C(/C=C/c1cccc(O)c1)c1cccc(-n2cc(-c3ccc4ccccc4c3)[nH]c2=O)c1,5.01% (active)
20,COC(=O)[C@]12CC[C@@H](C)[C@H](C)[C@@H]1C1=CC[C@@H]3[C@@]4(C)C(C=O)=C[C@@](C)(COC(=O)c5ccco5)C4=CC[C@@]3(C)[C@]1(C)CC2,14.1% (inactive)

row,Structure (SMILES),growth
1,COc1ccc(Cl)cc1NC(=O)C(Br)C(Br)C(=O)O (stereo not given),56.3% (inactive)
2,CC1O[C@@H](OC2[C@H](OC(=O)/C=C/c3ccc(O)c(O)c3)C(COC3O[C@H](C)C(O)C(O)[C@@H]3O)O[C@@H](OCCc3ccc(O)c(O)c3)[C@H]2O)[C@@H](O)C(O)[C@H]1O (stereo not given in full),99.9% (inactive)
3,Cc1ccc(-c2cc(-c3ccccc3C)[nH]c(=O)c2C#N)s1,85.6% (inactive)
4,COc1ccc(-c2nc(SCCC(C)C)nc(N/N=C\c3cccc(Cl)c3)c2C#N)cc1,83.7% (inactive)
5,Cc1ccc(C(=O)COc2cccc(/C=C3\Oc4ccccc4C3=O)c2)cc1,101% (inactive)
6,CCc1ccccc1-n1c(N)c(C#N)c(-c2ccc(N(C)C)cc2)c(C#N)c1=O,82.6% (inactive)
7,COc1ccc(-c2[nH]c(=S)n(C(CC3(C)NCC(=O)N3n3c(-c4ccccc4)cc(C)nc3=S)c3ccc(OC)cc3)c(=O)c2Br)cc1 (stereo not given),66% (inactive)
8,O=c1cc(C2NNC(=S)N2)c2ccc3ccccc3c2o1 (stereo not given),85.2% (inactive)
9,COc1cc(OC)cc(C2CC(=O)Nc3c2c(C)nn3-c2nc3ccccc3[nH]2)c1 (stereo not given),26.4% (inactive)
10,CN1C(=O)N(C)C2C1NN=c1s/c(=C\c3ccccc3)c(=O)n12 (stereo not given),28.2% (inactive)
11,COc1ccc2occ(C3=C(c4c[nH]c5ccccc45)C(=O)N(O)C3=O)c2c1,81.3% (inactive)
12,NNC(=O)c1nc(N)n(-c2ccc(S(N)(=O)=O)cc2)n1,89.7% (inactive)
13,N#Cc1c(-c2ccccc2)cc(-c2ccc(Nc3nc(Nc4ccc(F)cc4)nc(Nc4ccc(F)cc4)n3)cc2)nc1N,75.8% (inactive)
14,Cc1ccc(S(=O)(=O)n2cc(CNc3ccc(N4CCOCC4=O)cc3)c3ccccc32)cc1,89.6% (inactive)
15,O=c1[nH]c2ccccc2n1C1CCN(CCOc2ccccc2)CC1,58.9% (inactive)
16,Nc1ccc2c(c1)c(N)nn2C(=O)Nc1ccc(Cc2ccccc2)cc1,60.2% (inactive)
17,c1coc(-c2c3ccc(=[N+]4CCCCC4)cc-3oc3cc(N4CCCCC4)ccc23)c1,-73.8% (active)
18,CS(=O)(=O)c1ccc(Nc2nc(N[C@H]3CCCC[C@H]3N)nc3cc[nH]c(=O)c23)cc1,14.2% (inactive)
19,COc1cc(C2NC(=O)c3ccccc3N2)ccc1OCCCCCOc1c(OC)cc(C2=NOC(c3cc(OC)c(OC)c(OC)c3)C2)cc1OC (stereo not given),36.8% (inactive)
20,Cc1c(C)c2c(c(C)c1OCC(=O)O)CC[C@@](C)(CCC[C@@H](C)CCC[C@@H](C)CCCC(C)C)O2,-16% [50 µM] (active)

# Source: PubChem BioAssay (NCI)
